Compounds with a hit are over-represented: about 12% of the library has one in this group of screens.
BAZ2B block: qHTS Assay for Inhibitors of BAZ2B. Bromodomain adjacent to zinc finger domain protein 2B (Homo sapiens), Q9UIF8. AlphaScreen BAZ2B-H3K14Ac peptide displacement. Potency, µM (top dose mostly 114 µM), most hits filed as inhibitors. 360,000 tested, 4.4% active. AID 504333, 2011; also: nearly all actives have a fitted effect of over 60% in size
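BAZ2B 50 nM plus b-H3(5-23)K14Ac 50 nM, PBS pH 7.4/0.01% Tween-20, 30 min RT; compound added (max 110 uM), 30 min RT; streptavidin donor/Ni-chelate acceptor beads 10 ug/mL final, 20 min dark; AlphaScreen read.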
PLK1 PBD inh: qHTS for Inhibitors of PLK1-PDB (polo-like kinase 1 - polo-box domain): Primary Screen. Serine/threonine-protein kinase PLK1 (Homo sapiens), P53350. Plk1 PBD binding of FITC phosphopeptide, fluorescence polarization. Potency, µM, hits mostly inhibitors. 360,000 tested, 2.8% active; also: series mostly up to about 57 µM; nearly all actives have a fitted effect of over 65% in size
G9a block: qHTS Assay for Inhibitors of Histone Lysine Methyltransferase G9a; Histone-lysine N-methyltransferase EHMT2 (Homo sapiens), Q96KQ7; G9a H3K9 monomethylation, AlphaScreen, 2 h; Potency, µM (top dose mostly 102 µM), actives largely listed as inhibitors; 350,000 tested, 8.8% active; also: nearly all actives have a fitted effect of over 75% in size
Target sequence (Q96KQ7 913-1193 limits assumed): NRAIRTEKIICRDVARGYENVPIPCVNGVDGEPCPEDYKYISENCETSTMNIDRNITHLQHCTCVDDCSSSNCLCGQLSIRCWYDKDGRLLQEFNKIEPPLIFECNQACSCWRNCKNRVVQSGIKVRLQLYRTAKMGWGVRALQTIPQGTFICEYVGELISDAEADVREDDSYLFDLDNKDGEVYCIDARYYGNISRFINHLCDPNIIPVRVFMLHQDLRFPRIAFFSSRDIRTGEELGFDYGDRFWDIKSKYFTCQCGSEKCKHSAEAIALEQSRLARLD
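Methyltransferase reactions run at room temperature for 2 h (20 nM enzyme, 500 nM biotin-H3K9 peptide, 20 uM SAM) after a 15 min compound preincubation; product detected by AlphaScreen beads and anti-H3K9me1 antibody.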
HP1b chromo inh: HTS for Inhibitors of HP1-beta Chromodomain Interactions with Methylated Histone Tails; 390,000 tested, 0.56% active; Chromobox protein homolog 1 (Homo sapiens), P83916; AlphaScreen HP1-beta / biotin-H3K9me3 peptide binding; Potency, µM (doses to about 114 µM), usual class: inhibitors; also: nearly all actives have a fitted effect of over 70% in size
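HP1-beta protein (50 nM final) preincubated 30 min at room temperature with biotinylated H3(1-18)K9me3 peptide (50 nM) in PBS pH 7.4, 0.01% Tween-20, then compound added for 30 min. AlphaScreen streptavidin donor/nickel chelate acceptor beads (10 ug/mL final), 30 min dark, luminescence read.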
PI5P4K alpha inh: qHTS for Inhibitors of phosphatidylinositol 5-phosphate 4-kinase (PI5P4K); Phosphatidylinositol 5-phosphate 4-kinase type-2 alpha (Homo sapiens), P48426; PI5P4Kalpha enzyme, ADP-Glo luminescence, 60 min; stronger effect = lower value; max response, %; 330,000 tested, 1.2% active; AID 652105, 2013; active = max response of -50% or lower; inconclusive = between -30% and -50%; inactive = -30% or higher; also: value at the top dose of about 77 µM
Target sequence (P48426 whole entry, looked up): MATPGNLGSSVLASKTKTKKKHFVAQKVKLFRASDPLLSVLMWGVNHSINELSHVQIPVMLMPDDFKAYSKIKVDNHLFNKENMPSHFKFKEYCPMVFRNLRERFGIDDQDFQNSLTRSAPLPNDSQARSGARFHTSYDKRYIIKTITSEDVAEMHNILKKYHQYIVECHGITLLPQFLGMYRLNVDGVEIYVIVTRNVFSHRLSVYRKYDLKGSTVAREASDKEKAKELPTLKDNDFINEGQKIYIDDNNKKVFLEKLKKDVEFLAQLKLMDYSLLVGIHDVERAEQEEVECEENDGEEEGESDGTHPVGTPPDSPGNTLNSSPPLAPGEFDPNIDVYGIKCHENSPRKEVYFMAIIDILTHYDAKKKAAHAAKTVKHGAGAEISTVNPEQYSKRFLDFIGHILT
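Human PI5P4Kalpha with substrate in 0.038 M HEPES pH 7.4, 0.28 mM EGTA, 0.1% CHAPS, 5% DMSO; reaction started with 5 microM ATP (final), 60 min at room temperature. ADP formed read by ADP-Glo luminescence.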
JMJD2A Tudor: qHTS Assay for Inhibitors of JMJD2A-Tudor Domain. AID 504339, 2011. Potency, µM (series often up to 114 µM), most hits filed as inhibitors. AlphaScreen JMJD2A-Tudor / H3K4me3 peptide binding. 390,000 tested, 4.4% active; also: nearly all actives have a fitted effect of over 50% in size
Large screens that a line does not name were inactive. Unless noted, calls follow the shape of the dose curve; as a rule, active = well fitted curve in the direction sought with a large enough effect; inconclusive = small, poorly fitted or top-dose-only effect, or another doubt; inactive = no such curve, though single readings can be large; an effect the other way counts as inactive or inconclusive.

NS(=O)(=O)c1ccc(NC(=S)NCc2ccc(Cl)cc2)cc1	PLK1 PBD inh 11µM, G9a block 8.9µM, HP1b chromo inh inconclusive
CCOC(=O)[C@H](CCc1ccccc1)N[C@@H](C)C(=O)N1[C@H](C(=O)O)C[C@H]2CCC[C@@H]21	none (no result: BAZ2B block, PLK1 PBD inh, HP1b chromo inh, PI5P4K alpha inh, JMJD2A Tudor)
Cc1cc(NC(=O)Cn2cc([N+](=O)[O-])cn2)no1	G9a block 50µM
C=C1C[C@@H]2C[C@@H]2CN(S(=O)(=O)c2ccc(C)cc2)[C@@H]1COCc1ccccc1	none (no result: BAZ2B block, G9a block, HP1b chromo inh, JMJD2A Tudor)
CCOC(=O)c1ccc(NC(=O)CN2c3ccccc3S(=O)(=O)c3ccccc32)cc1	none (no result: PLK1 PBD inh, PI5P4K alpha inh)
Cc1cnc(C(=O)Nc2nnc(C3CC3)s2)cn1	BAZ2B block inconclusive, G9a block 5.6µM
Cc1ccc(C2c3[nH]c4ccccc4c3CCN2C(=O)c2ccccc2Br)cc1 (stereo not drawn)	BAZ2B block inconclusive, JMJD2A Tudor inconclusive (no result: PLK1 PBD inh, PI5P4K alpha inh)
O=C(N=Nc1c(O)[nH]c2ccccc12)c1cc(NS(=O)(=O)c2cccs2)cc(NS(=O)(=O)c2cccs2)c1	none
COc1ccccc1/C=C1\SC(=S)N(CCC(=O)NCCCn2ccnc2)C1=O	BAZ2B block 50µM, G9a block inconclusive
Cc1cccc(NC(=O)CC(=O)Nc2cccc(C)c2)c1	none
FC(F)(F)c1ccccc1NC(=S)NN=C1CCCCCC1	BAZ2B block 50.1µM, G9a block 8.91µM, JMJD2A Tudor 50.1µM
Cc1cccc(-c2nc(N3CCN(c4ccc(F)cc4)CC3)c3ccccc3n2)c1	none (no result: PLK1 PBD inh, PI5P4K alpha inh)
O=[N+]([O-])c1ccccc1S(=O)(=O)N1CCN(C2CCN(Cc3ccccc3)CC2)CC1	HP1b chromo inh inconclusive, JMJD2A Tudor 0.708µM
O=C(c1ccco1)n1nc(-c2ccco2)nc1SCc1ccccc1	none (no result: PI5P4K alpha inh)
Cc1oc2ccc(O)c(CN3CCCC(C)C3)c2c1C(=O)Nc1ccccc1 (stereo not drawn)	none (no result: PLK1 PBD inh, PI5P4K alpha inh)
COCCN(C(=O)CSc1nc(N)cc(=O)[nH]1)c1c(N)n(Cc2ccccc2)c(=O)[nH]c1=O	G9a block 50µM
O=C(O)C1CCN(C(=O)CCN2C(=O)S/C(=C\c3ccccc3)C2=O)CC1	none
O=S(=O)(Nc1cccc2cccnc12)C1CC1	JMJD2A Tudor 50µM (no result: BAZ2B block, PLK1 PBD inh, G9a block, PI5P4K alpha inh)
C#CCOCCOCCOCCNc1nc(N2CCN(C(=O)[C@H](CCCN=C(N)N)n3cc(C(N)[C@@H](C)CC)nn3)CC2)nc(N2CCN(C(=O)[C@H](CCCCN)n3cc([C@@H](N)CC(N)=O)nn3)CC2)n1 (stereo partly drawn)	JMJD2A Tudor 89µM (no result: BAZ2B block, G9a block)
C#CCOCCOCCOCCNc1nc(N2CCN(C(=O)[C@H]([C@@H](C)CC)n3cc([C@@H](N)CO)nn3)CC2)nc(N2CCN(C(=O)[C@H](CCCCN)n3cc([C@@H](N)CO)nn3)CC2)n1	JMJD2A Tudor 56.2µM (no result: BAZ2B block, G9a block)
CCOC(=O)C1=C(CSc2nc3c(cc2C#N)CCC3)OC(N)=C(C#N)C1c1ccccc1 (stereo not drawn)	PLK1 PBD inh 17µM, JMJD2A Tudor 25µM (no result: PI5P4K alpha inh)
O=C(NCc1ccccc1)c1cccc(OCC(=O)N2CCN(C(=O)c3ccco3)CC2)c1	BAZ2B block inconclusive, G9a block 8.9µM, JMJD2A Tudor 40µM
COc1ccc(/C=C2\COc3ccccc3C2=O)cc1OC	PLK1 PBD inh 26.7µM, JMJD2A Tudor 50.1µM
O=C(CCN1CCCCC1)Nc1cccc(Br)c1	none (no result: G9a block)
CC(C)c1ccc(C2C3=C(CC(C)(C)CC3=O)NC3=C2C(=O)c2ccccc23)cc1 (stereo not drawn)	BAZ2B block inconclusive, G9a block inconclusive, JMJD2A Tudor inconclusive (no result: PI5P4K alpha inh)
Cc1c(Cl)cccc1NC(=S)NC1CC1	G9a block inconclusive
CCC(=O)N1CCCC(C)(C(=O)Nc2ccc3oc(CC)nc3c2)C1 (stereo not drawn)	none (no result: BAZ2B block, G9a block, HP1b chromo inh, JMJD2A Tudor)
CCOC(=O)c1[nH]c(C)c(C(=O)NCC2CCCO2)c1C (stereo not drawn)	none
O=C(NCC(F)(F)F)c1[nH]c(C(F)(F)F)nc1-c1ccccc1	none (no result: BAZ2B block, G9a block, HP1b chromo inh, JMJD2A Tudor)
CC(=O)c1nc(N2C(=O)CC(Cc3ccc(C)cc3)C2=O)sc1C (stereo not drawn)	BAZ2B block inconclusive, G9a block 1.41µM
O=C(/C=C/c1ccc(Cl)c(Cl)c1)NC1=NCCS1	PLK1 PBD inh 21.2µM
Cn1cc(C(=O)c2ccc(Cl)cc2)cc1-c1nc2ccccc2n1C	BAZ2B block inconclusive, JMJD2A Tudor 56.2µM (no result: G9a block)
COc1ccc(C2/C=C\CN(C(=O)c3ccccc3)CC(=O)N2Cc2cccc(F)c2)cc1 (stereo not drawn)	none (no result: BAZ2B block, G9a block)
O=C(O)/C=C/c1cn(Cc2ccccc2Cl)nc1-c1ccccc1	PLK1 PBD inh 27µM
COc1ccc(Br)cc1[C@@H]1Nc2ccc(C(=O)O)cc2[C@@H]2C=CC[C@@H]21	BAZ2B block inconclusive, G9a block inconclusive (no result: PLK1 PBD inh, PI5P4K alpha inh)
CC(C)c1ccc(/C=C/C(=O)NC2=NCCS2)cc1	none (no result: PLK1 PBD inh, HP1b chromo inh, PI5P4K alpha inh, JMJD2A Tudor)
CC1CCCN(C2=C(NS(=O)(=O)c3ccc(Cl)cc3)C(=O)c3ccccc3C2=O)C1 (stereo not drawn)	BAZ2B block 5µM, PLK1 PBD inh inconclusive, G9a block 2.5µM, HP1b chromo inh 6.3µM, JMJD2A Tudor 8.9µM
NC(=O)c1cc([N+](=O)[O-])ccc1NCc1ccc(N)cc1	none
CCOC(=O)c1c(C)[nH]c(C)c1S(=O)(=O)N(C)CC(=O)N1CCN(c2cccc(C)c2C)CC1	JMJD2A Tudor inconclusive (no result: PLK1 PBD inh, PI5P4K alpha inh)
CC1CCN(C(=O)c2ccc(NS(=O)(=O)c3cccc4cccnc34)cc2)CC1	none (no result: G9a block)
CCN1CCSc2ccc(C(=O)NCc3ccccc3C)cc21	BAZ2B block inconclusive, G9a block 70.8µM, JMJD2A Tudor inconclusive
O=C(CSc1nc(-c2ccc(F)cc2)cc(C(F)(F)F)n1)NCc1ccccc1	none (no result: PLK1 PBD inh, PI5P4K alpha inh)
O=C(NCCc1csc(-c2cccnc2)n1)c1ccc(F)c(F)c1	none (no result: PLK1 PBD inh, PI5P4K alpha inh)
COc1ccc(-c2ccc(CCC(=O)O)n2NC(=O)c2cccs2)cc1	G9a block 14µM
CC12CCC(=O)N1C(C(=O)O)Cc1c2[nH]c2ccccc12 (stereo not drawn)	G9a block inconclusive, JMJD2A Tudor 79µM
Cc1ccc2nc(N(CCCN(C)C)C(=O)c3ccc(S(=O)(=O)N4CCCCCC4)cc3)sc2c1	BAZ2B block inconclusive, JMJD2A Tudor inconclusive
CC(C)Oc1ccc(CNC(=O)c2ccc3c(c2)N(C)CCS3)cc1	BAZ2B block inconclusive, G9a block 56.2µM, JMJD2A Tudor inconclusive
Cc1onc(-c2cccc(Cl)c2Cl)c1C(=O)O/N=C(\N)c1ccc([N+](=O)[O-])o1	BAZ2B block inconclusive, G9a block 35µM, JMJD2A Tudor inconclusive
